In PubChem BioAssay one finds composite z-score and z-score data, which are given here for six compounds.

In experiment [1] the test system is Plasmodium falciparum Sir2 (PF13_0152, Sir2A). In words: Plasmodium falciparum Sir2A binding compounds – biochemical, small-molecule microarray, 635 nm fluorescence, primary screen (AID 1098).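 Note: score merges spot fluorescence intensity with its signal-to-noise ratio.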 The following applies: fluorescence 635 nm, higher = more signal.
A short description of experiment [2]: probe aDKK1 binding to arrayed compounds – biochemical, biotinylated probe, 635/667 nm fluorescence, primary screen (AID 1099).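 Note: score merges 667nm spot fluorescence with signal to noise across triplicate slides.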 The following applies: small-molecule microarray, higher = more signal.
Experiment [3] can be described thus: probe aCHRDL2 binding to arrayed compounds – biochemical, biotinylated probe, 635/667 nm fluorescence, primary screen (AID 1100). The following applies: small-molecule microarray, higher = more signal.
A short description of experiment [4]: change in splice reporter luminescence, either direction, cell-based, HEK293, spliceosome inhibition project, primary screen (AID 1101).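 Note: HEK293 cells carrying a splicing-competent luciferase reporter gene; test concentration not given here.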 The following applies: HEK293 splicing luciferase reporter, 24 h, higher = more signal, called active from +8 up or from −8 down. On the technique in general: Reporter assays use an easily measured gene product as a stand-in for the process of interest.

For experiment [5], the target named is Fibroblast growth factor 10 (Homo sapiens) (UniProt O15520). In words: compounds binding fibroblast growth factor 10 – biochemical, small-molecule microarray, 635 nm fluorescence, primary screen (AID 1102). The following applies: FGF10 binding, fluorescence 635 nm, higher = more signal.
Experiment [6] deals with glycogen synthase kinase-3 (GSK3A per assay name; protocol says GSK3B). In words: compounds binding glycogen synthase kinase-3 – biochemical, small-molecule microarray, 635 nm fluorescence, GSK3A, primary screen (AID 1103). Note: the record names both GSK3A and GSK3B. The following applies: fluorescence 635 nm, higher = more signal.
Experiment [7] addresses Epidermal growth factor receptor (Homo sapiens) (UniProt P00533). In words: compounds binding epidermal growth factor receptor – biochemical, small-molecule microarray, 635 nm fluorescence, primary screen (AID 1104).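 Note: score merges 667 nm emission intensity with spot signal to noise over triplicate slides.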 The following applies: EGFR binding, higher = more signal.
Experiment [8] deals with Follistatin-related protein 3 (Homo sapiens) (UniProt O95633). In words: compounds binding follistatin-related protein 3 – biochemical, small-molecule microarray, 635 nm fluorescence, primary screen (AID 1105).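 Note: score merges emission near 667 nm and signal to noise per printed spot across three slides.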 The following applies: FSTL3 binding, higher = more signal.
Experiment [9] has as its target Dickkopf-related protein 1 (Homo sapiens) (UniProt O94907). In words: small molecules binding DKK1 protein – biochemical, small-molecule microarray, 635 nm fluorescence scan, primary screen (AID 1106).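 Note: score merges emission near 667 nm with signal to noise over three replicate slides.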 The following applies: higher = more signal.
Experiment [10] deals with Inhibin beta A chain (activin A). In words: small molecules binding activin A – biochemical, small-molecule microarray, 635 nm fluorescence scan, primary screen (AID 1107).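 Note: mouse activin A protein probed at 4.33 µg/mL on printed slides; score merges bound-protein fluorescence near 667 nm with spot signal-to-noise.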 The following applies: INHBA, higher = more signal.
Experiment [11] deals with Human papillomavirus type 1a protein E7 (residues 44-93). In words: small molecules binding HPV E7 44-93 – biochemical, small-molecule microarray, residues 44-93, 635 nm fluorescence, primary screen (AID 1108).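 Note: E7 fragment applied at 1 µg/mL in TBST for 1 h at 4 C; score combines spot fluorescence with its signal to noise ratio.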 The following applies: fluorescence 635 nm, higher = more signal.
Experiment [12] is described as follows: hepatitis C replication reporter changes, two-sided – Huh7 cells, luciferase reporter, HCV replication inhibitor project, primary screen (AID 1109).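 Note: huh7 hepatoma cells harbouring a luciferase neomycin HCV replicon reporter; luciferase luminescence as measure of HCV replicon replication; test concentration not given here.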 The following applies: Huh7 HCV replicon luciferase reporter, 48 h; higher = more signal.
Experiment [13] has as its target Left-right determination factor 2 (Homo sapiens) (UniProt O00292). In words: small molecules binding LEFTY2 protein – biochemical, small-molecule microarray, 635 nm fluorescence scan, primary screen (AID 1110). The following applies: higher = more signal.
Experiment [14] concerns the target Calmodulin-1 (Homo sapiens) (UniProt P0DP23). In words: small molecules binding calmodulin-1 with EGTA – biochemical, small-molecule microarray, Cy5-labelled CALM1, profiling panel (AID 1111).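 Note: labelled calmodulin applied in Tris saline Tween buffer holding calcium plus EGTA and DTT.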 The following applies: Cy5-CALM1 binding fluorescence, higher = more signal.
Experiment [15] has the same target. In words: small molecules binding Ca-loaded calmodulin-1 – biochemical, small-molecule microarray, Cy5-labelled CALM1, plus calcium, artefact control for SMM control-protein annotation, profiling panel (AID 1112).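 Note: score merges spot fluorescence with signal to noise from triplicate slides.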 The following applies: Cy5-CALM1 binding fluorescence, higher = more signal.
The nature of experiment [16]: probe aWnt5a binding to arrayed compounds – biochemical, biotinylated probe, 635/667 nm fluorescence, primary screen (AID 1113).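 Note: score merges 667 nm fluorescence intensity with signal-to-noise per printed feature.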 The following applies: small-molecule microarray, higher = more signal.
A short description of experiment [17]: probe aShh binding to arrayed compounds – biochemical, biotinylated probe, 635/667 nm fluorescence, primary screen (AID 1114).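 Note: probe is biotin-labelled aShh protein from a stem cell growth factor screen; measures binding of labelled protein to compounds printed on the slide; score merges feature fluorescence at 667 nm with signal-to-noise.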 The following applies: small-molecule microarray, higher = more signal.
Experiment [18] is described as follows: probe aNog binding to arrayed compounds – biochemical, biotinylated probe, 635/667 nm fluorescence, primary screen (AID 1115).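 Note: probe is biotinylated aNog protein used at 0.15 µg/mL for 1 h at 4 C; z-score combines 667 nm fluorescence of each spot with its signal to noise.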 The following applies: small-molecule microarray, higher = more signal.
The target of experiment [19] is Torsin-1A-interacting protein 1 (Homo sapiens) (UniProt Q5JTV8). In words: compound microarray binding of lysate hLAP1 – cell lysate, small-molecule microarray, COS7 lysate, 635/667 nm fluorescence, primary screen (AID 1116). The following applies: 635 nm fluorescence, higher = more signal.
The target in experiment [20] is Alpha-bungarotoxin (Bungarus multicinctus) (UniProt P60615). In words: compounds binding labelled alpha-BTX control protein – biochemical, small-molecule microarray, Alexa647 label, 635/667 nm fluorescence, artefact control for SMM control protein annotation, profiling panel (AID 1117). The following applies: alpha-BTX-A647 binding fluorescence, higher = more signal.

SMILES strings stand for the structures. The source made the active and inactive calls.

Chain of Follistatin-related protein 3 (Homo sapiens) (O95633 whole entry, looked up): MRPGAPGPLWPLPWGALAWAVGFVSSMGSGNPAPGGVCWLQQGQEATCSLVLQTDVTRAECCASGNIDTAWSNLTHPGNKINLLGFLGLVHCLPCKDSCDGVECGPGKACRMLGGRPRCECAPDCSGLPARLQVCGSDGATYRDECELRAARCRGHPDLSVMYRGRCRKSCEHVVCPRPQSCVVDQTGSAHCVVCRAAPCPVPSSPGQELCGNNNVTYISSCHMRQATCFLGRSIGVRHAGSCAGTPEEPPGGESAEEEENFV
Chain of Alpha-bungarotoxin (Bungarus multicinctus) (P60615 whole entry, looked up): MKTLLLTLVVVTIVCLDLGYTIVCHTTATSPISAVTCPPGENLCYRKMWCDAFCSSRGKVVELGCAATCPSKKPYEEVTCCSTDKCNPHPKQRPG
Chain of Fibroblast growth factor 10 (Homo sapiens) (O15520 whole entry, looked up): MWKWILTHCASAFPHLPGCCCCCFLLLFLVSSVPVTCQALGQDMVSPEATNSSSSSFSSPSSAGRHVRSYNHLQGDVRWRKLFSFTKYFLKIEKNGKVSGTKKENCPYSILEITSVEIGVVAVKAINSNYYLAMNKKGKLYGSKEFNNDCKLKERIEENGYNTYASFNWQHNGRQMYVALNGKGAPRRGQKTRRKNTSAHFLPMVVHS
Chain of Dickkopf-related protein 1 (Homo sapiens) (O94907 whole entry, looked up): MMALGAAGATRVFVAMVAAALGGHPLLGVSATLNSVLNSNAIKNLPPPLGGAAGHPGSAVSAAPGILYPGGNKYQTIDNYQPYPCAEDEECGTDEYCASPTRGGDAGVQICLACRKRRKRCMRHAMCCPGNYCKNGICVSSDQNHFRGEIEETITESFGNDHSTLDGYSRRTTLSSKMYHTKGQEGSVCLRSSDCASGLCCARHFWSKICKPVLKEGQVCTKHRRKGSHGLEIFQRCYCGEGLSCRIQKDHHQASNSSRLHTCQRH
Chain of Left-right determination factor 2 (Homo sapiens) (O00292 whole entry, looked up): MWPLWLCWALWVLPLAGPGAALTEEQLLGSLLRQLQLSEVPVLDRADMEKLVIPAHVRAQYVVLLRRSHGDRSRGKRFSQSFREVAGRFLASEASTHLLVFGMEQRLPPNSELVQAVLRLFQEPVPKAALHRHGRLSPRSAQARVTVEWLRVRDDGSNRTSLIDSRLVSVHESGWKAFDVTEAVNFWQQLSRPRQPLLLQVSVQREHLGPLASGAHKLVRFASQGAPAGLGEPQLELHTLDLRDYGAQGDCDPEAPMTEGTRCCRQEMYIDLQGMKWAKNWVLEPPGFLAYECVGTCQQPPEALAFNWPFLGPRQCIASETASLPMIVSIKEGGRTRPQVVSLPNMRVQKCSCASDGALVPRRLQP
Chain of Epidermal growth factor receptor (Homo sapiens) (P00533 whole entry, looked up): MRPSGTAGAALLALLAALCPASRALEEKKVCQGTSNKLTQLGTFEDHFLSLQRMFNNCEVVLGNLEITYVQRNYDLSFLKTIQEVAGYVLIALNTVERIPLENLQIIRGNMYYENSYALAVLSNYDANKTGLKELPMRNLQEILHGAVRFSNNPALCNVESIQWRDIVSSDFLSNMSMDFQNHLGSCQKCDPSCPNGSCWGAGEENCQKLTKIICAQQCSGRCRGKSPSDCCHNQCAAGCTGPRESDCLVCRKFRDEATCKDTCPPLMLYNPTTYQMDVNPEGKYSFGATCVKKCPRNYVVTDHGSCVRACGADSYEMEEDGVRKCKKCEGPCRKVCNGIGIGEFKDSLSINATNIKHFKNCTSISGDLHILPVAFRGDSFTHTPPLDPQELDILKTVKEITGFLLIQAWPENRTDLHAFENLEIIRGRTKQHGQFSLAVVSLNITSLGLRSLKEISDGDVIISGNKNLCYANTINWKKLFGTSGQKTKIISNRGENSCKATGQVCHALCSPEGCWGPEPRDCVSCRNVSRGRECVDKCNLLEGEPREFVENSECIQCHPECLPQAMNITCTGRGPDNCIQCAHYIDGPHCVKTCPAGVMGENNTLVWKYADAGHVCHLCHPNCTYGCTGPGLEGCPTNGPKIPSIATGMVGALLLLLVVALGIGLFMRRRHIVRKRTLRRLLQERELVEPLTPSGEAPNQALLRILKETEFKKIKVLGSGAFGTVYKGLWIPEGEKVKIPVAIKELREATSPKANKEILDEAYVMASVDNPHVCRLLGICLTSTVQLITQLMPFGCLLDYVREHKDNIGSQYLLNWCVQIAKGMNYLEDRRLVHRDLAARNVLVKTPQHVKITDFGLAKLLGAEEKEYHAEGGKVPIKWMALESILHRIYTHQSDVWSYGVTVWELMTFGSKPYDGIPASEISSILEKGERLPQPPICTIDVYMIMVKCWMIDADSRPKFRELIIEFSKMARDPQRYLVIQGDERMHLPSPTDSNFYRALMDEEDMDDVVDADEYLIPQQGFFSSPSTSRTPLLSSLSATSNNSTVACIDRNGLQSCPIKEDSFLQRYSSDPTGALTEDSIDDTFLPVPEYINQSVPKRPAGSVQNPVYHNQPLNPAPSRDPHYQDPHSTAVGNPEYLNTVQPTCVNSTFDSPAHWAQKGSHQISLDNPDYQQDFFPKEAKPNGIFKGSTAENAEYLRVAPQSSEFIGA
Chain of Torsin-1A-interacting protein 1 (Homo sapiens) (Q5JTV8 whole entry, looked up): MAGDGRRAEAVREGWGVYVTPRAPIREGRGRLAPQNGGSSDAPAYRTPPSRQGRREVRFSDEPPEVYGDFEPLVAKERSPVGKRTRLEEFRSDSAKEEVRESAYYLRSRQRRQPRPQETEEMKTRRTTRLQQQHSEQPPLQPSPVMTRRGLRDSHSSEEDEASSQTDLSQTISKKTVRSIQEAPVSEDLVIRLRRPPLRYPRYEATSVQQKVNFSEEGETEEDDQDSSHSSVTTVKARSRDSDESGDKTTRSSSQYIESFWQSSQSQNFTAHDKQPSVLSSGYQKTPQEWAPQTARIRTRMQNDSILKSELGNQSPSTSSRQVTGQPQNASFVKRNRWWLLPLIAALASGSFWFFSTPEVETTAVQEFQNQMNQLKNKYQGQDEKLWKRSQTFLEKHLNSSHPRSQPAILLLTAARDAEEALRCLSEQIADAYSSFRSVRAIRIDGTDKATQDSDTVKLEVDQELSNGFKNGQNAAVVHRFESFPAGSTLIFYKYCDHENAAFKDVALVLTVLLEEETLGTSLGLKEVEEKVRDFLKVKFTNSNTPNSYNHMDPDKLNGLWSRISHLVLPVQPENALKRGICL

As for `O=C1[C@H]2[C@H]3[C@H](O)[C@H](O)CC(=NO[C@@H]4O[C@H](CO)[C@@H](O)[C@H](O)[C@H]4O)[C@@H]3CC[C@H]2C(=O)N1Cc1ccc2c(c1)OCO2`, the composite z-score in experiment [1] is 0.456; in [2], -0.174; in experiment [3] it was -0.576; in experiment [5], 0.422; in experiment [6] it was 0.708; in [7] it was 0.4. Further, the composite z-score was 0.521 in [8]; 0.921 in experiment [9]; -0.292 in experiment [10]; 1.13 in experiment [11]; 0.387 in experiment [13]; 0.0102 in experiment [14]. In addition, the composite z-score in [15] was -0.566; in experiment [16], -0.0519; in [17], -0.403; in experiment [18] it was -0.244; in experiment [19] it was 0.715; in [20], 0.378. Further, the z-score in experiment [4] is 0.0977 (inactive); in experiment [12], 0.363.
Take `COCCCNC(=O)[C@]1(Cc2ccccc2)N=C(c2ccc(OCCCO)cc2)O[C@@H]1c1ccccc1`: the composite z-score in [1] was 1.73; in experiment [2], -0.0501; in experiment [3], 0.755; in experiment [5], 1.16; in experiment [6], 0.618; in experiment [7], -0.578. For the same compound, the composite z-score in experiment [8] is -0.351; in experiment [9] it was -0.894; in experiment [10], 0.455; in [11], 1.09; in experiment [13], -0.248; in experiment [14], 1.81. For the same compound, the composite z-score in experiment [15] turned out to be 0.213; in experiment [16], 0.201; in experiment [17], 0.299; in [18], 1.89; in experiment [19], 1.84; in [20], 1.32. Further, the z-score in [4] was 0.0778 (inactive); in [12], -1.05.
For `CC(C)(C)N1C(=O)[C@H]2[C@H]3[C@H](O)[C@H](O)CC(=NOCc4ccccc4)[C@@H]3CC[C@H]2C1=O`, the composite z-score is 0.616 in experiment [1]; -0.192 in [2]; 0.24 in experiment [3]; 0.97 in experiment [5]; 0.535 in experiment [6]; 0.455 in experiment [7]. Besides, the composite z-score in experiment [8] is 0.988; in experiment [9] it was 1.59; in [10], 0.528; in [11] it was 0.093; in [13] it was 1.08; in experiment [14] it was -0.266. In addition, the composite z-score in experiment [15] was -0.717; in [16] it was -0.0194; in [17], -0.0146; in [18], -0.352; in [19], 0.593; in experiment [20] it was 1.19. Also, the results for the z-score in experiment [4] and in experiment [12] were -1.07 (inactive) and 0.656, respectively.
As to `COC(=O)[C@@H]1CCCN1C(=O)[C@@H](C)CO`, the composite z-score in experiment [1] is 0.42; in experiment [2], -0.0908; in experiment [3] it was -0.445; in experiment [5], 0.601; in experiment [6], 1.24; in experiment [7], 0.524. Further, the composite z-score in [8] is 0.592; in experiment [9] it was 0.547; in experiment [10] it was -0.198; in [11] it was 0.946; in experiment [13], 0.344; in experiment [14], 0.49. The composite z-score was 0.0051 in experiment [15]; -0.0566 in experiment [16]; -0.2 in experiment [17]; 0.141 in [18]; 0.451 in experiment [19]; 1.13 in experiment [20]. Also, the z-score in experiment [4] is -0.74 (inactive); in experiment [12], 0.868.
For the compound `CCOC(=O)NN=C1C[C@@H](O)[C@@H](O)[C@@H]2[C@@H]3C(=O)N(C4CCCCC4)C(=O)[C@@H]3CC[C@@H]12`, the composite z-score in experiment [1] is 0.104; in [2] it was -0.192; in experiment [3], -0.499; in experiment [5] it was 0.534; in [6], 0.132; in experiment [7], 0.34. Also, the composite z-score in [8] was 0.297; in experiment [9], 0.476; in experiment [10], 0.212; in experiment [11], 0.0883; in [13], 0.342; in experiment [14], -0.29. The composite z-score in experiment [15] was -0.401; in experiment [16], -0.0462; in experiment [17], -0.341; in experiment [18], -0.158; in experiment [19], 0.109; in experiment [20], 0.601. Moreover, the z-score is 1.06 (inactive) in experiment [4] and -0.336 in experiment [12].
Regarding `CCCCc1nc2c(c3c1C[C@H](C)OC3)CN(CCC(C)C)CC2`, the composite z-score is 0.956 in [1]; -0.0466 in experiment [2]; -0.47 in experiment [3]; 0.627 in experiment [5]; 1.25 in experiment [6]; 0.488 in [7]. Moreover, the composite z-score in experiment [8] was 1.26; in [9], 0.562; in [10], 0.0968; in experiment [11] it was 1.23; in [13] it was 0.893; in experiment [14] it was -0.0635. Further, the composite z-score is -0.747 in experiment [15]; -0.0704 in experiment [16]; -0.164 in experiment [17]; 0.372 in experiment [18]; 0.089 in experiment [19]; 0.595 in [20]. The values for the z-score in [4] and in experiment [12] were -0.0873 (inactive) and -0.953, respectively.
